About 83,000 compounds went through this panel and 20% of them were active in at least one assay; those are over-represented in the sample as a whole.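 Step 1: grow cells in 96-well plates. Step 2: add test compound at a single concentration. Step 3: incubate 48 h. Step 4: record percent growth.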 Unmarked numbers belong to inactive results. Calls of active or inactive are those of the source. The calls were made as follows: active = growth percent below 10; inactive = the rest.
tested on: MDA-MB-468 breast; test: NCI-60 one-dose screen, 48 h (100 = growth as untreated, 0 = no growth, -100 = all killed); settings: 10 µM unless noted

| Structure (SMILES) | growth |
| --- | --- |
| COc1cccc2cc(-c3cc4ccccc4[nH]3)c(=NC(=O)c3ccc(Cl)cc3)oc12 | 75% |
| COc1ccc(OC)c(NC(=O)CCCCCCNC(=O)C(O)(O)C(F)(F)F)c1 | 22.6% |
| CCN1C(=O)N(CC)C2C1NN=c1s/c(=C3\C(=O)N(CCC(C)C)c4ccccc43)c(=O)n12 (stereo not drawn) | 27.1% |
| COC(=O)c1nc(-c2ccccc2)oc1S(=O)(=O)n1nc(C)cc1N | 59.2% |
| Nc1ncnc2c1ncn2C1OC(COC(c2ccccc2)(c2ccccc2)c2ccccc2)C(O)C1O (stereo not drawn) | 89% |
| O=S(=O)(Nc1ccc(OC(F)F)cc1)c1ccc(-c2cnc(C3CC3)o2)cc1 | -9.07% (active) |
| CCN(CCNc1cc(OC)cc2cccnc12)CCc1ccccc1 | -25.4% (active) |
| Nc1ccc(-c2nn3c(CCC(=O)c4nc5ncccc5[nH]4)nnc3s2)c(O)c1 | 74.6% |
| COc1ccc(C(=O)C[C@]2(O)C(=O)Nc3c(Cl)ccc(Cl)c32)cc1 | -7.27% (active) |
| COc1cc2cc(c1Cl)N(C)C(=O)C[C@H](OC(=O)[C@H](C)N(C)C(=O)CCS)C[C@]1(C)O[C@H]1[C@H](C)[C@@H]1C[C@@](O)(NC(=O)O1)[C@H](OC)/C=C/C=C(\C)C2 | 42% |
| Nc1ncc(-c2ccc3ncnc(Nc4cccc(Cl)c4)c3c2)cn1 | -26.4% (active) |
| COc1cc(OC)cc(-c2ccc(-c3ccc(C(=N)N)o3)o2)c1 | 10.5% |
| N#CN1CCC[C@H]1C(=O)N1CCc2c(-c3[nH]nc4ncccc34)cccc21 | -19% (active) |

From PubChem BioAssay (NCI)
